In PubChem BioAssay (Tox21):
Results filed as inconclusive are left out. Active and inactive are the calls of the source. Unless noted, the call rests on the fitted dose curve; in most records, active means well fitted curve in the direction sought with a large enough effect in the repeat runs; inconclusive means weak or mixed curves; inactive means no such curve, though single readings can be large; an effect the other way counts as inactive or inconclusive.

Columns and labels:
[1] = qHTS assay to identify small molecule antagonists of the glucocorticoid receptor (GR) signaling pathway - cell viability counter screen (AID 720693); further: nearly all actives have a fitted effect of over 55% in size
[2] = qHTS assay for identifying genotoxic compounds that show differential cytotoxicity against isogenic chicken DT40 cell lines with known DNA damage response pathways - wild type cell line (AID 743012); further: nearly all actives have a fitted effect of over 60% in size; further: potency means the concentration at half of the fitted maximal effect
How it was run: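 Endpoint: CellTiter-Glo luminescence, 30 min RT. Cells: wild type DT40, 300/well. Exposure: compounds in DMSO, 40 h, 37 C/5% CO2, after ~0.5 h pre-incubation.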

[3] = qHTS assay for identifying genotoxic compounds that show differential cytotoxicity against isogenic chicken DT40 cell lines with known DNA damage response pathways - Rev3 mutant cell line (AID 743014); further: nearly all actives have a fitted effect of over 55% in size; further: potency means the concentration at half of the fitted maximal effect
[4] = qHTS assay for identifying genotoxic compounds that show differential cytotoxicity against isogenic chicken DT40 cell lines with known DNA damage response pathways - Rad54/Ku70 mutant cell line (AID 743015); further: nearly all actives have a fitted effect of over 60% in size; further: potency means the concentration at half of the fitted maximal effect
[5] = qHTS assay to identify small molecule antagonists of the androgen receptor (AR) signaling pathway - cell viability counter screen (AID 743033; further: nearly all actives have a fitted effect of over 45% in size)
[6] = qHTS assay to identify small molecule antagonists of the androgen receptor (AR) signaling pathway using the MDA cell line - cell viability counter screen (AID 743041; further: nearly all actives have a fitted effect of over 45% in size)
How it was run: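 Cytotoxicity counter screen: MDA-kb2 AR-luc cells, compound + R1881, 16 h, 37C, 0% CO2; CellTiter-Fluor added at 15.5 h, fluorescence read after 30 min.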

[7] = target: Androgen receptor (Homo sapiens) (UniProt P10275); assay: qHTS assay to identify small molecule antagonists of the androgen receptor (AR) signaling pathway (AID 743035; active means well fitted inhibition curve with a large enough effect in the signal ratio in the repeat runs, not every such curve was filed as active; the % refers to the signal ratio)
How it was run: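 R1881 agonist challenge of a HEK293 UAS-beta-lactamase AR reporter line in the presence of compound (16 h, 37C); signal taken as FRET fluorescence after 2 h with LiveBLAzer B/G substrate at room temperature.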

[8] = target: Androgen receptor (Homo sapiens) (UniProt P10275); assay: qHTS assay to identify small molecule agonists of the androgen receptor (AR) signaling pathway (AID 743036; active means well fitted activation curve with a large enough effect in the signal ratio in the repeat runs, with a control signal flat, not every such curve was filed as active; the % refers to the signal ratio)
How it was run: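 Activation was read as beta-lactamase FRET signal from LiveBLAzer B/G substrate, added for 2 h at room temperature. Before that, GeneBLAzer AR-UAS-bla GripTite (HEK293) cells had 16 h compound exposure at 37C.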

[9] = target: Androgen receptor (Homo sapiens) (UniProt P10275); assay: qHTS assay to identify small molecule agonists of the androgen receptor (AR) signaling pathway using the MDA cell line (AID 743040; further: nearly all actives have a fitted effect of over 20% in size; further: potency means the concentration at half of the fitted maximal effect)
How it was run: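 Luciferase read-out, ONE-Glo, 30 min RT. Cells: MDA-kb2 AR-luc, MMTV promoter with AR and GR response elements. Compound exposure 16 h, 37C, 0% CO2, after 5 h pre-incubation. qHTS agonist mode.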

[10] = target: Androgen receptor (Homo sapiens) (UniProt P10275); assay: qHTS assay to identify small molecule antagonists of the androgen receptor (AR) signaling pathway using the MDA cell line (AID 743042; further: nearly all actives have a fitted effect of over 55% in size)
How it was run: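 MDA-kb2 breast carcinoma cells carrying MMTV-luciferase (AR/GR responsive) were co-treated with compounds and the agonist R1881 for 16 h at 37C. Inhibition read as ONE-Glo luminescence; CellTiter-Fluor fluorescence measured in parallel for cytotoxicity.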
On the % scale 0 is the no-effect control and ±100 the full control effect.

Sequence of Androgen receptor (Homo sapiens) (P10275 whole entry, looked up): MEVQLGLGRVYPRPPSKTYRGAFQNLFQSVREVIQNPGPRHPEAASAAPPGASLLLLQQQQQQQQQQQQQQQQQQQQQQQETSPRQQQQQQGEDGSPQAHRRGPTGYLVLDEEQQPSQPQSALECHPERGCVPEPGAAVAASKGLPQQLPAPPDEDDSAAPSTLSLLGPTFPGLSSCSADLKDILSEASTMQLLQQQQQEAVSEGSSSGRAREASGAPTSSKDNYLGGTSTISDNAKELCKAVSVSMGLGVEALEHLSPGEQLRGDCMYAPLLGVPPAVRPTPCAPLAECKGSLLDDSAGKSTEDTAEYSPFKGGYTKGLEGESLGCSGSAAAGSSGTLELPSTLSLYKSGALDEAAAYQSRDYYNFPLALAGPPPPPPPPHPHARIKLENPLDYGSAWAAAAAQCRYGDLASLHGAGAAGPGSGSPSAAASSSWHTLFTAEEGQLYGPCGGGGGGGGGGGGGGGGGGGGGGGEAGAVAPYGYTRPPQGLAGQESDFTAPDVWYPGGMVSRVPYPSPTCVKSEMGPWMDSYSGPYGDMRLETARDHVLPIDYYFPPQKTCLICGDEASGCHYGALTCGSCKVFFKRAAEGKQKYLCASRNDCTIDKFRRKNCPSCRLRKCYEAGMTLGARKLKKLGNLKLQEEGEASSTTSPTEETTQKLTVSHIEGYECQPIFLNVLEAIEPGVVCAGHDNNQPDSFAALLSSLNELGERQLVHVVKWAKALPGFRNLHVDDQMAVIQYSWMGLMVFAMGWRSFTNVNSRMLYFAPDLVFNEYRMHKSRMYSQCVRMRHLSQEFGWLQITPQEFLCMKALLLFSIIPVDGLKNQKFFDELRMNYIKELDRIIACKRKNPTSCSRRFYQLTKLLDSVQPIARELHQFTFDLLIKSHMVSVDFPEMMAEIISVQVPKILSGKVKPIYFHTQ

C=C(C)C(=O)OCCCCCCCCCCCCCCCCCC
inactive: outcome [1] | Potency [2] | Potency [3] | Potency [4] | outcome [5] | Potency [6]

NS(=O)(=O)c1cc2c(cc1Cl)NC(CSCc1ccccc1)=NS2(=O)=O
inactive: outcome [1] | Potency [2] | Potency [4] | Potency [6]

CC1=CC(C)C(C=O)C(C)C1 (stereo not drawn)
inactive: outcome [1] | Potency [2] | outcome [5] | Potency [6]

C[C@H](O)C(=O)Nc1c(I)c(C(=O)NC(CO)CO)c(I)c(C(=O)NC(CO)CO)c1I
inactive: outcome [1] | Potency [2] | Potency [3] | Potency [4] | Potency [6]

CC(C)(O)c1ccccc1
inactive: outcome [1] | Potency [2] | Potency [3] | Potency [4] | outcome [5] | Potency [6]

CCCCCCC(CCCCCCCCCCC(=O)OCC(COC(C)=O)OC(C)=O)OC(C)=O (stereo not drawn)
inactive: outcome [1] | Potency [2] | Potency [3] | Potency [4] | outcome [5] | Potency [6]

COc1ccc(COC=O)cc1
inactive: outcome [1] | Potency [2] | Potency [3] | Potency [4] | outcome [5] | Potency [6]

O=C(O)/C=C/c1ccc(Cn2ccnc2)cc1
inactive: outcome [1] | Potency [2] | Potency [4] | outcome [5] | Potency [6]

O=C(O)c1ccc[n+]([O-])c1
inactive: outcome [1] | Potency [2] | Potency [4] | outcome [5] | Potency [7] | outcome [8] | Potency [9] | Potency [6] | outcome [10]

COC(C(=O)O)c1ccccc1 (stereo not drawn)
inactive: outcome [1] | Potency [2] | Potency [3] | Potency [4] | outcome [5] | Potency [6]

C(=C(c1ccccc1)c1ccccc1)c1ccccc1
inactive: outcome [1] | Potency [2] | outcome [5] | Potency [6]

CCN1CCCC1CNC(=O)c1cc(S(N)(=O)=O)ccc1OC (stereo not drawn)
inactive: outcome [1] | Potency [2] | Potency [4] | outcome [5] | Potency [7] | outcome [8] | Potency [9] | Potency [6] | outcome [10]

CC(C)c1ccc2oc3nc(N)c(C(=O)O)cc3c(=O)c2c1
inactive: outcome [1] | Potency [2] | Potency [3] | outcome [5] | Potency [7] | Potency [6] | outcome [10]
active: Potency [9] 11.9 µM

CC1(C)SC(C)(C)SC(C)(C)S1
inactive: outcome [1] | Potency [2] | Potency [3] | outcome [5] | Potency [7] | outcome [8] | Potency [9] | Potency [6] | outcome [10]

Cc1cc(C)cc(OCC2CNC(=O)O2)c1 (stereo not drawn)
inactive: outcome [1] | Potency [2] | Potency [4] | outcome [5] | Potency [6]

C[C@H]1O[C@@H](n2cc(F)c(=O)[nH]c2=O)[C@H](O)[C@@H]1O
inactive: outcome [1]
active: Potency [2] 21.1 µM | Potency [4] 23.7 µM

C/C=C1\C(=O)C[C@H]2[C@@H]3CCC4=CC(=O)CC[C@]4(C)[C@H]3CC[C@]12C
inactive: outcome [1] | Potency [6]
active: Potency [2] 18.9 µM | Potency [3] 10.7 µM | Potency [4] 13.4 µM

NC(=O)Nc1nc2ccccc2[nH]1
inactive: outcome [1] | Potency [2] | Potency [3] | Potency [4] | outcome [5] | Potency [6]

CSc1ccc(C=O)cc1
inactive: outcome [1] | Potency [2] | Potency [3] | Potency [4] | outcome [5] | Potency [6]

Nc1nc2c(ncn2CCC(CO)CO)c(=O)[nH]1
inactive: outcome [1] | outcome [5] | Potency [6]
active: Potency [2] 3.35 µM | Potency [3] 5.96 µM | Potency [4] 5.96 µM

Cc1ccccc1C(=O)O
inactive: outcome [1] | Potency [2] | Potency [3] | Potency [4] | outcome [5] | Potency [6]

NC(=S)Nc1cccc2ccccc12
inactive: viability change, negative = cytotoxic [1] -9.87% [at 7.04 µM] | activity change, negative = cytotoxicity [2] 28.7% [at 8.52 µM] | activity, negative = cytotoxicity [3] -8.62% [at 8.53 µM] | activity change, negative = cytotoxicity [5] 0.303% [at 7.04 µM] | viability change, negative = cytotoxic [6] -0.0936% [at 8.47 µM]

C=C[Si](OC)(OC)OC
inactive: outcome [1] | Potency [3] | Potency [4] | outcome [5] | Potency [6]

CCCc1ccccc1O
inactive: outcome [1] | Potency [3] | Potency [4] | outcome [5] | Potency [6]

CC(C)(C)N(CCO)CCO
inactive: outcome [1] | Potency [3] | Potency [4] | outcome [5] | Potency [6]

C1CCCCCCCCCCC1
inactive: outcome [1] | Potency [3] | Potency [4] | outcome [5] | outcome [8] | Potency [9] | Potency [6] | outcome [10]

C=CCOCC(O)CS(=O)(=O)O (stereo not drawn)
inactive: outcome [1] | Potency [3] | Potency [4] | outcome [5] | Potency [6]

CC(C)CCCCCCN
inactive: outcome [1] | Potency [3] | Potency [4] | outcome [5] | outcome [8] | Potency [9] | Potency [6] | outcome [10]

FC(F)(F)C(F)(F)C(F)(F)C(F)(F)C(F)(F)C(F)(F)C(F)(F)C(F)(F)C(F)(F)C(F)(F)F
inactive: viability change, negative = cytotoxic [1] -1.03% [at 7.04 µM] | activity, negative = cytotoxicity [3] -1.46% [at 8.53 µM] | activity change, negative = cytotoxicity [4] 4.69% [at 8.55 µM] | activity change, negative = cytotoxicity [5] 0.133% [at 7.04 µM] | viability change, negative = cytotoxic [6] 6.81% [at 8.47 µM]

COc1cc(O)cc(O)c1
inactive: outcome [1] | Potency [3] | Potency [4] | outcome [5] | Potency [6]

COc1cccc(OC)c1
inactive: outcome [1] | Potency [3] | Potency [4] | outcome [5] | Potency [6]

CC(C)[N+](C)(C)CC(O)COc1cccc2ccccc12 (stereo not drawn)
inactive: outcome [1] | Potency [3] | Potency [4] | outcome [5]

CCC(=O)c1cccc(Cl)c1
inactive: outcome [1] | Potency [3] | Potency [4] | outcome [5] | Potency [6]

CC(=O)CCc1ccc(O)cc1
inactive: outcome [1] | Potency [3] | Potency [4] | outcome [5] | Potency [6]

CC1=CC(=O)CCC1
inactive: outcome [1] | Potency [3] | Potency [4] | outcome [5] | Potency [6]

C=CC(=O)N1CCOCC1
inactive: outcome [1] | Potency [3] | Potency [4] | outcome [5]

O=S(=O)(c1cccc2cnccc12)N1CCCNCC1
inactive: outcome [1] | Potency [3] | Potency [4] | outcome [5] | Potency [6]

COc1ccc(NC(C)=O)cc1
inactive: outcome [1] | Potency [3] | Potency [4] | outcome [5] | Potency [7] | outcome [8] | Potency [9] | Potency [6] | outcome [10]

COC(=O)C1=C(C)NC(C)=C(C(=O)OCC(C)=O)C1c1ccccc1[N+](=O)[O-] (stereo not drawn)
active: Potency [3] 11.9 µM | Potency [4] 10.6 µM
inactive: outcome [1]

O=[N+]([O-])c1ccc(Oc2ccc([N+](=O)[O-])cc2)cc1
inactive: outcome [1] | Potency [3] | Potency [4] | outcome [5]

CNc1ncnc2nc[nH]c12
inactive: outcome [1] | Potency [3] | Potency [4] | outcome [5] | Potency [6]

CCCCC=O
inactive: outcome [1] | Potency [3] | Potency [4] | outcome [5]

C=CC(=O)OCCCCCC
inactive: outcome [1] | Potency [3] | Potency [4] | outcome [5] | Potency [6]

Nc1[nH]c(=O)ncc1F
inactive: outcome [1] | Potency [3] | Potency [4] | outcome [5]

C=CCn1c(=O)n([C@@H]2O[C@H](CO)[C@@H](O)[C@H]2O)c2nc(N)[nH]c(=O)c21
inactive: outcome [1] | Potency [3] | Potency [4] | outcome [5] | Potency [7] | outcome [8] | Potency [9] | Potency [6] | outcome [10]

CCCCCCOC(=O)c1ccccc1O
active: Potency [3] 27.3 µM
inactive: outcome [1] | Potency [4] | outcome [5] | Potency [7] | Potency [9] | outcome [10]

CC(C)=CCC/C(C)=C/C(=O)O
inactive: outcome [1] | Potency [3] | Potency [4] | outcome [5] | Potency [6]

CCCOCC(C)OCC(C)O (stereo not drawn)
inactive: outcome [1] | Potency [3] | Potency [4] | outcome [5] | Potency [7] | Potency [9] | Potency [6] | outcome [10]

CC(C)COC(=O)C(C)C
inactive: outcome [1] | Potency [3] | Potency [4] | outcome [5] | Potency [6]

CCCCc1ccc2cccc(S(=O)(=O)O)c2c1
inactive: outcome [1] | Potency [3] | Potency [4] | outcome [5] | Potency [7] | outcome [8] | Potency [9] | Potency [6] | outcome [10]

CC(C)CCOC(=O)CC(C)C
inactive: outcome [1] | Potency [3] | Potency [4] | outcome [5] | Potency [6]

COc1cccc(Br)c1
inactive: outcome [1] | Potency [3] | Potency [4] | outcome [5] | Potency [7] | outcome [8] | Potency [9] | outcome [10]

CN(C)C(=O)C(CCN1CCC(O)(c2ccc(Cl)cc2)CC1)(c1ccccc1)c1ccccc1
active: Potency [3] 10.6 µM | Potency [4] 10.6 µM
inactive: outcome [1]

C=C(C)C(=O)NCCC[N+](C)(C)C
inactive: outcome [1] | Potency [3] | Potency [4] | outcome [5] | Potency [6]

CC/C=C\CCCCO
inactive: outcome [1] | Potency [2] | outcome [5] | Potency [6]

CSc1nc(NC2CC2)nc(NC(C)(C)C)n1
inactive: outcome [1] | outcome [5] | Potency [6]
active: Potency [3] 54.5 µM | Potency [4] 54.5 µM

CC(=O)OC(C)(C)C
inactive: outcome [1] | Potency [3] | Potency [4] | outcome [5]

Cc1ccc(N)cc1[N+](=O)[O-]
inactive: outcome [1] | Potency [3] | Potency [4] | outcome [5] | Potency [7] | outcome [8] | Potency [9] | Potency [6] | outcome [10]
